# How the values were obtained:
# Assay in all cases: DAPPL (digital affinity profiling via proximity ligation, sequencing); 10 mM Tris-HCl pH 7.5, 50 mM NaCl, 1 mM DTT, 4% glycerol, room temperature, 30 min; GST-TFs on glutathione beads, 16-mer random dsDNA library, 0.1% formaldehyde crosslink after washing; high values mean tight binding
# FEV = biological target: T1, FEV (Homo sapiens, UniProt Q99581 1-238); conditions: protein: recombinant; tags: N-terminal GST; dsDNA, one strand shown
# T1 sequence: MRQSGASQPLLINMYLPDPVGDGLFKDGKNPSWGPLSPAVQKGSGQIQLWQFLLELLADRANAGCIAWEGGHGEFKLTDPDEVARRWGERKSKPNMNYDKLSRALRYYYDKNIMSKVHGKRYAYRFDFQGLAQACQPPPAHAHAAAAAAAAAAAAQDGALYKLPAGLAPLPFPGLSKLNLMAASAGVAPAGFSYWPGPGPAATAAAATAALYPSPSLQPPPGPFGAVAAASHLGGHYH
# How it was run: (§1)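 A tag-only sample was pooled with DNA-barcoded human transcription factors that had been expressed in yeast as GST fusions and captured on glutathione beads. The pools were incubated for 30 min at room temperature with 200 nmole of a random double-stranded 16-mer DNA library in Tris/NaCl/DTT/glycerol buffer, then washed, crosslinked with 0.1% formaldehyde, proximity-ligated (BsaI/T4 ligase, 1 h, 37 °C), PCR-amplified and sequenced on an Illumina NextSeq500. Binding signal is each hexamer's read frequency for a factor divided by its frequency for the tag-only sample.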
# ETV5 = ETV5 (Homo sapiens, UniProt P41161 1-510); conditions: protein: recombinant; tags: N-terminal GST; dsDNA, one strand shown
# Sequence of ETV5 (P41161 whole entry): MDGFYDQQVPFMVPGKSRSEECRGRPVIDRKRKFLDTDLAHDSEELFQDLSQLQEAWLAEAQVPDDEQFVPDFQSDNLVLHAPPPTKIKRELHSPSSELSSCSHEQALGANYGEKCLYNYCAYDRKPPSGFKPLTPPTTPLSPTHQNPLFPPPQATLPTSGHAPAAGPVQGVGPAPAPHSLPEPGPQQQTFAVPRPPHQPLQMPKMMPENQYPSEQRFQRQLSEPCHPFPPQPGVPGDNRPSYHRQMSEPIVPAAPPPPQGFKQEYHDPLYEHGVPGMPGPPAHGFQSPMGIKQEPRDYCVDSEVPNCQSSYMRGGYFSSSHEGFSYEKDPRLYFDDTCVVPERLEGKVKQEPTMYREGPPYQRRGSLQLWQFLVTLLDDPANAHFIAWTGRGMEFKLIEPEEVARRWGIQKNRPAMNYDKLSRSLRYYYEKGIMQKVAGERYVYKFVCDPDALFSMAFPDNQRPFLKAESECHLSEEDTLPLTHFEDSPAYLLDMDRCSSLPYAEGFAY
# How it was run: as §1
# HSF1 = HSF1 (Homo sapiens, UniProt Q00613 1-529); conditions: protein: recombinant; tags: N-terminal GST; chain copies: 3; dsDNA, one strand shown
# Sequence of HSF1 (Q00613 whole entry): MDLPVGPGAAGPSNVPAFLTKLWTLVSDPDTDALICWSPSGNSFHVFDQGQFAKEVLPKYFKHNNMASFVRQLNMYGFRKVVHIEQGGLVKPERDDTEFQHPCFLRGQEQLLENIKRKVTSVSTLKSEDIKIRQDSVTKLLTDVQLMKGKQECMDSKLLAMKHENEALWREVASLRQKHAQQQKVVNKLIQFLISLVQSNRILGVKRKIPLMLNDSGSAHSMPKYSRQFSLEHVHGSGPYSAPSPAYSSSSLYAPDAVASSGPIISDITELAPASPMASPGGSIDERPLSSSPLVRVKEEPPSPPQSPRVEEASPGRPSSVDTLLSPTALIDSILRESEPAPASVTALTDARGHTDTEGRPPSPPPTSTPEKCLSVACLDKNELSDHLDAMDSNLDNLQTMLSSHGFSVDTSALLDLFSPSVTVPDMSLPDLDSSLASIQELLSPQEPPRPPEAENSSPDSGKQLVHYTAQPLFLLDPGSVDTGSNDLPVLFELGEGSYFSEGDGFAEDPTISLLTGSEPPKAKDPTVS
# How it was run: as §1
# SPIC = biological target: T2, SPIC (Homo sapiens, UniProt Q8N5J4 1-248); conditions: protein: recombinant; tags: N-terminal GST; dsDNA, one strand shown
# T2 sequence: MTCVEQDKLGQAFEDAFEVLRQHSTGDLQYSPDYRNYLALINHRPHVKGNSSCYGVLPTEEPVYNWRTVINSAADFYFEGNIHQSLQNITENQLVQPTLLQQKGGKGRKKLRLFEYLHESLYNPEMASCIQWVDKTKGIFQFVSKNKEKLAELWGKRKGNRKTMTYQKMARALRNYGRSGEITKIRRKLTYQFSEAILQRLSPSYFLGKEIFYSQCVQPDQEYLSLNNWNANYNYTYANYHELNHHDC
# How it was run: as §1
# ELF4 = ELF4 (Homo sapiens, UniProt Q99607 1-663); conditions: protein: recombinant; tags: N-terminal GST; dsDNA, one strand shown
# Sequence of ELF4 (Q99607 whole entry): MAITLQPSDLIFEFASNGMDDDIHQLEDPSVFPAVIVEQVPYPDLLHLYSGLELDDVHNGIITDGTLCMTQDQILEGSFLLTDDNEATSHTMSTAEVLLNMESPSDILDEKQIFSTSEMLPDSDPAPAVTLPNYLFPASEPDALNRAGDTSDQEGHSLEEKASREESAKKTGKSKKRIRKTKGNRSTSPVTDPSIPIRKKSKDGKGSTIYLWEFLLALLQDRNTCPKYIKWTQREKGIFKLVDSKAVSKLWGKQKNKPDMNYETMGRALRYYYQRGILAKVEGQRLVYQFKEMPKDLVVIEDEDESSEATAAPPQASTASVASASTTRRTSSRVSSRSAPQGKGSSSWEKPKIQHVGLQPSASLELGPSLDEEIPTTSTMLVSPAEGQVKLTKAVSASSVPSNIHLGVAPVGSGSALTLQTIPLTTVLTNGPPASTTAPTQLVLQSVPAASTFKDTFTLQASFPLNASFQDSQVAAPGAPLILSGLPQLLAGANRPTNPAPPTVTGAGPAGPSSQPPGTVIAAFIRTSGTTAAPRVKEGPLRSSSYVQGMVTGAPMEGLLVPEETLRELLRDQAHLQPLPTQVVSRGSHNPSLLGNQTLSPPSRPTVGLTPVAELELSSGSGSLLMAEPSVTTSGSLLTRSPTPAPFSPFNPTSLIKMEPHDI
# How it was run: as §1
# ELK4 = biological target: T3, ELK4 (Homo sapiens, UniProt P28324-2 1-405); conditions: protein: recombinant; tags: N-terminal GST; dsDNA, one strand shown
# T3 sequence: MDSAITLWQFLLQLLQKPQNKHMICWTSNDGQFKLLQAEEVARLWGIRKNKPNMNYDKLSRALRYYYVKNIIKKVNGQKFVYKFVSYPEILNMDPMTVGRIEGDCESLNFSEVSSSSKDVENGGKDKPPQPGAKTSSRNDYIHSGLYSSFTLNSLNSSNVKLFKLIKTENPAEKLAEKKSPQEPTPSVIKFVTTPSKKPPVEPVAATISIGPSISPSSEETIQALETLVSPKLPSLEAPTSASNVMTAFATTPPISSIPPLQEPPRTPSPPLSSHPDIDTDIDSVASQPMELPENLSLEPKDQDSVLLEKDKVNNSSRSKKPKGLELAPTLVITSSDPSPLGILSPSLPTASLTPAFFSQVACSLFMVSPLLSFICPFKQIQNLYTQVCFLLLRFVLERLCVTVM
# How it was run: as §1
# ETV2 = biological target: T4, ETV2 (Homo sapiens, UniProt O00321 1-342); conditions: protein: recombinant; tags: N-terminal GST; dsDNA, one strand shown
# T4 sequence: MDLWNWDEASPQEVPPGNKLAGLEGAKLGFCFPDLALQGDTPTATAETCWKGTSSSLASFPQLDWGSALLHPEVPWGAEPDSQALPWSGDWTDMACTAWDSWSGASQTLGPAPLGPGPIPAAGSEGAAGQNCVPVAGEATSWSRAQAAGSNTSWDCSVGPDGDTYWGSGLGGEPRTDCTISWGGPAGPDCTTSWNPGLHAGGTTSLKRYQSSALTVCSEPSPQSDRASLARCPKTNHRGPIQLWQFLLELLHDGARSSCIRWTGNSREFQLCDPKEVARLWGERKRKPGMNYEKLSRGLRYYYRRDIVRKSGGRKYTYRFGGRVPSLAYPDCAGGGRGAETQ
# How it was run: as §1
# ELF3 = biological target: T5, ELF3 (Homo sapiens, UniProt P78545 1-371); conditions: protein: recombinant; tags: N-terminal GST; dsDNA, one strand shown
# T5 sequence: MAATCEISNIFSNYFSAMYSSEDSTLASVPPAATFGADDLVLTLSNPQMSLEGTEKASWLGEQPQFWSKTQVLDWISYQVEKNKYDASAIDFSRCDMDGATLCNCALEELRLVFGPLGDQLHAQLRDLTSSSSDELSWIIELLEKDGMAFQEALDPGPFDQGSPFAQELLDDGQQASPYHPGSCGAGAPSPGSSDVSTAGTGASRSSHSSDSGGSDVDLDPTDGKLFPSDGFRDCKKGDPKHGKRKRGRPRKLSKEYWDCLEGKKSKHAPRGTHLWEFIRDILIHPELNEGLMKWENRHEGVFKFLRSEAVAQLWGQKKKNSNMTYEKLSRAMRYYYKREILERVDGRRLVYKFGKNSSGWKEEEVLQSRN
# How it was run: as §1
# CRX = CRX (Homo sapiens, UniProt O43186 1-299); conditions: protein: recombinant; tags: N-terminal GST; dsDNA, one strand shown
# Sequence of CRX (O43186 whole entry): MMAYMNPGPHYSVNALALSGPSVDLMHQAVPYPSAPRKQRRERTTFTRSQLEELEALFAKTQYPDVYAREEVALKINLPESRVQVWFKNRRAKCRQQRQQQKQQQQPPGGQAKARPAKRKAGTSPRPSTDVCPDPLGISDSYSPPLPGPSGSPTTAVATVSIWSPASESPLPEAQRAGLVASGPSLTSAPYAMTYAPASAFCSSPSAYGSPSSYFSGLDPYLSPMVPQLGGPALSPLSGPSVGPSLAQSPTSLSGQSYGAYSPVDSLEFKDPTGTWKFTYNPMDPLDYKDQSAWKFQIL
# How it was run: as §1
# ETV1 = ETV1 (Homo sapiens, UniProt P50549 1-477); conditions: protein: recombinant; tags: N-terminal GST; dsDNA, one strand shown
# Sequence of ETV1 (P50549 whole entry): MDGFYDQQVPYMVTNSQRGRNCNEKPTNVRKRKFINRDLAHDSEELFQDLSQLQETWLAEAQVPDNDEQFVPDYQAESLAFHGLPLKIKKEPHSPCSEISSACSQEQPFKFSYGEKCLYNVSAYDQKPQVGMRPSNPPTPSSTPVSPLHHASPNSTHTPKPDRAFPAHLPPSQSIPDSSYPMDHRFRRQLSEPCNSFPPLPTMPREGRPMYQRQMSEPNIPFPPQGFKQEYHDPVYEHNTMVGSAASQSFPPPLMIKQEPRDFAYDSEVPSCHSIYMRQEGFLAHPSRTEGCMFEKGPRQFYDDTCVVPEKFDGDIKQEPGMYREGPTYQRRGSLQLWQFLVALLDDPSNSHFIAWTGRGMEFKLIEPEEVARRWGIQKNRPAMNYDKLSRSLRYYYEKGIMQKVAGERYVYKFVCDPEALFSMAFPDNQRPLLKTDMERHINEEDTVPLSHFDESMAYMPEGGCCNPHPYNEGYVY
# How it was run: as §1
# ERF = biological target: T6, ERF (Homo sapiens, UniProt P50548 1-548); conditions: protein: recombinant; tags: N-terminal GST; dsDNA, one strand shown
# T6 sequence: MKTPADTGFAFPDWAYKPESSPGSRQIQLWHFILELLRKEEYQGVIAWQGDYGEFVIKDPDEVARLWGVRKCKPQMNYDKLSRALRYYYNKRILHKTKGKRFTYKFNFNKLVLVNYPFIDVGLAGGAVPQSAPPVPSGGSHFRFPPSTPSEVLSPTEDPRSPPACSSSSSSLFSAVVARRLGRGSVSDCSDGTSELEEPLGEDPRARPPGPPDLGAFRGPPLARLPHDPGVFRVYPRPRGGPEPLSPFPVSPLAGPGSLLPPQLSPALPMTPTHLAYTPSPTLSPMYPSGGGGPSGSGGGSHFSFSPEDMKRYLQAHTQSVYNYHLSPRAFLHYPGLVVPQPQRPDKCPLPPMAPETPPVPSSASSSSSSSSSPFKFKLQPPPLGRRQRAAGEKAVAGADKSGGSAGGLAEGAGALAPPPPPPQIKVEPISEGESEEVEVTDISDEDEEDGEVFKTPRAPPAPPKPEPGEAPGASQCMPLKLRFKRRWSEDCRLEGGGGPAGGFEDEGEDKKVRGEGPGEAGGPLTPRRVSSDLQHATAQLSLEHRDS
# How it was run: as §1
# ETV3L = biological target: T7, ETV3L (Homo sapiens, UniProt Q6ZN32 1-361); conditions: protein: recombinant; tags: N-terminal GST; dsDNA, one strand shown
# T7 sequence: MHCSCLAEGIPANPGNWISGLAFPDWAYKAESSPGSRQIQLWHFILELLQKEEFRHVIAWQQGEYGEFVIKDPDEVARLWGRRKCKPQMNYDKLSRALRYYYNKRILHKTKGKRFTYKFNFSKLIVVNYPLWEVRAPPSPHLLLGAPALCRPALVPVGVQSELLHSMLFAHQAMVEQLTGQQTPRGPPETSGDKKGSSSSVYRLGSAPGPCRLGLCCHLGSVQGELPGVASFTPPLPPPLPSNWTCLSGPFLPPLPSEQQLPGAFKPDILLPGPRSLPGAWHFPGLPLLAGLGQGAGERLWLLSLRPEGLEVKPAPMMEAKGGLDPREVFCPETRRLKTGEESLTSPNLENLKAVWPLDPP
# How it was run: as §1
# ETS2 = biological target: T8, ETS2 (Homo sapiens, UniProt P15036 1-469); conditions: protein: recombinant; tags: N-terminal GST; dsDNA, one strand shown
# T8 sequence: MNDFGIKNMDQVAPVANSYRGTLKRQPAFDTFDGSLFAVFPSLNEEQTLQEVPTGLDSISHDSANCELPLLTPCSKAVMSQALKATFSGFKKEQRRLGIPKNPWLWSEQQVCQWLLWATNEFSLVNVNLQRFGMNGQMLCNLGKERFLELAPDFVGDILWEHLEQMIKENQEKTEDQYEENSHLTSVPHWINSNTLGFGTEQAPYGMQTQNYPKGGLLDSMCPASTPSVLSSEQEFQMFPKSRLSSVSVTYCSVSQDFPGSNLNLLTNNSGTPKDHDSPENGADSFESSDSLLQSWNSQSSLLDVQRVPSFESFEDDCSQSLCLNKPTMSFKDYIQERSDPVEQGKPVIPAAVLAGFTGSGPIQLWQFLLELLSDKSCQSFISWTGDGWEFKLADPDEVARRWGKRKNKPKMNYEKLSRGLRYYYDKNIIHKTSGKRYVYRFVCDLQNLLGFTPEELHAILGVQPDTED
# How it was run: as §1
# SPDEF = biological target: T9, SPDEF (Homo sapiens, UniProt O95238 1-335); conditions: protein: recombinant; tags: N-terminal GST; dsDNA, one strand shown
# T9 sequence: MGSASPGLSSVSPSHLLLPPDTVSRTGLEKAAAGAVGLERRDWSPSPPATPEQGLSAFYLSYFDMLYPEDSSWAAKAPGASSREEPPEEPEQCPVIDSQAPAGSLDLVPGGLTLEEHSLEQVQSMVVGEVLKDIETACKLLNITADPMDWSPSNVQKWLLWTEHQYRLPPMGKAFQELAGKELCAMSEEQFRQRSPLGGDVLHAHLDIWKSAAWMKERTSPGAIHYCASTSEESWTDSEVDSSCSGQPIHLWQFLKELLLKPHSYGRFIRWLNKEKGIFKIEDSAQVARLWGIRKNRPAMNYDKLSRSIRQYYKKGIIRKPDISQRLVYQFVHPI
# How it was run: as §1
# ETV7 = biological target: T10, ETV7 (Homo sapiens, UniProt Q9Y603 1-341); conditions: protein: recombinant; tags: N-terminal GST; dsDNA, one strand shown
# T10 sequence: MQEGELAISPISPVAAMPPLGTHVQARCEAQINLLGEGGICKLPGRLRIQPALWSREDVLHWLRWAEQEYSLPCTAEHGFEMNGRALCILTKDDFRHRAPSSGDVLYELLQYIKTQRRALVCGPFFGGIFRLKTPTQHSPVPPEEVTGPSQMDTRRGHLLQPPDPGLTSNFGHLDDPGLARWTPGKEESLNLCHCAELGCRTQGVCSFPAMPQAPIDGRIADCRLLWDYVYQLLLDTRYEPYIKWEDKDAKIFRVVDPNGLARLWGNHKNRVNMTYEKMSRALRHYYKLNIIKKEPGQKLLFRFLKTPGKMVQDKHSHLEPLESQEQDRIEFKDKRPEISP
# How it was run: as §1
# ELF5 = biological target: T11, ELF5 (Homo sapiens, UniProt Q9UKW6-2 1-255); conditions: protein: recombinant; tags: N-terminal GST; dsDNA, one strand shown
# T11 sequence: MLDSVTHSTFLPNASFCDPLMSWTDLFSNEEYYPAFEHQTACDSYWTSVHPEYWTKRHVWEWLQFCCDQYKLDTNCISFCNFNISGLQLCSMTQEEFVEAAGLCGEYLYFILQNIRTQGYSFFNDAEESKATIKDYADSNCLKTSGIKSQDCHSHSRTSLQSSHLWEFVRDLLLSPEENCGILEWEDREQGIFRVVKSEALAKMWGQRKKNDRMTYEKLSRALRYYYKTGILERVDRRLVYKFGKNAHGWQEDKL
# How it was run: as §1
# ETV3 = biological target: T12, ETV3 (Homo sapiens, UniProt P41162-2 1-143); conditions: protein: recombinant; tags: N-terminal GST; dsDNA, one strand shown
# T12 sequence: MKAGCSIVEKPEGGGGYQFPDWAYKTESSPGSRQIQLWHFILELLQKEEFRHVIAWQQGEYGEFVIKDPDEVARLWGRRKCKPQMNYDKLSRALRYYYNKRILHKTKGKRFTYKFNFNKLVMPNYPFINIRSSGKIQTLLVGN
# How it was run: as §1
# ETV6 = ETV6 (Homo sapiens, UniProt P41212 1-452); conditions: protein: recombinant; tags: N-terminal GST; dsDNA, one strand shown
# Sequence of ETV6 (P41212 whole entry): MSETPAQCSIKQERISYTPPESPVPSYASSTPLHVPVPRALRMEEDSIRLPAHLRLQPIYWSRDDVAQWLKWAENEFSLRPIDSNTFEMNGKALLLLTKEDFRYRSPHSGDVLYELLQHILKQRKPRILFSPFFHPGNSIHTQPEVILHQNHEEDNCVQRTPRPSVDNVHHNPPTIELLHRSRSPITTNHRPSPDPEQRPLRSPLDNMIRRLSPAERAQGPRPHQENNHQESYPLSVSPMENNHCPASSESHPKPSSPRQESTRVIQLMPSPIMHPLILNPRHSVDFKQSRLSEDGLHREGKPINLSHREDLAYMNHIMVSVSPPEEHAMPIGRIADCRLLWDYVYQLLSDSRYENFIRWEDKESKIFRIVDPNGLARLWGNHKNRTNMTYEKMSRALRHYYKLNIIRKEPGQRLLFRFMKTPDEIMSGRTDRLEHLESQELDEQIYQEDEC
# How it was run: as §1
sequence,measurement,setting,value
CTCATC,binding signal,FEV,"1.34 fold enrichment (6-mer frequency, TF over GST control)"
same,binding signal,ETV5,"1.34 fold enrichment (6-mer frequency, TF over GST control)"
same,binding signal,HSF1,"1.27 fold enrichment (6-mer frequency, TF over GST control)"
same,binding signal,SPIC,"1.49 fold enrichment (6-mer frequency, TF over GST control)"
same,binding signal,ELF4,"1.35 fold enrichment (6-mer frequency, TF over GST control)"
same,binding signal,ELK4,"1.32 fold enrichment (6-mer frequency, TF over GST control)"
same,binding signal,ETV2,"1.45 fold enrichment (6-mer frequency, TF over GST control)"
same,binding signal,ELF3,"1.49 fold enrichment (6-mer frequency, TF over GST control)"
same,binding signal,CRX,"1.32 fold enrichment (6-mer frequency, TF over GST control)"
same,binding signal,ETV1,"1.4 fold enrichment (6-mer frequency, TF over GST control)"
same,binding signal,ERF,"1.44 fold enrichment (6-mer frequency, TF over GST control)"
same,binding signal,ETV3L,"1.5 fold enrichment (6-mer frequency, TF over GST control)"
same,binding signal,ETS2,"1.32 fold enrichment (6-mer frequency, TF over GST control)"
same,binding signal,SPDEF,"1.39 fold enrichment (6-mer frequency, TF over GST control)"
same,binding signal,ETV7,"1.23 fold enrichment (6-mer frequency, TF over GST control)"
same,binding signal,ELF5,"1.44 fold enrichment (6-mer frequency, TF over GST control)"
same,binding signal,ETV3,"1.48 fold enrichment (6-mer frequency, TF over GST control)"
same,binding signal,ETV6,"1.37 fold enrichment (6-mer frequency, TF over GST control)"

# — paper PMC7862700, “An all-to-all approach to the identification of sequence-specific readers for epigenetic DNA modifications on cytosine”
